Only some compounds are listed: those with a hit (about 8.7% of all), similar ones and a draw of the others.
12-LOX inh: ALOX12 (human) lipoxygenase inhibition; Potency, µM (titrated, usually from 108 µM), inactives show top-dose activity change, negative = inhibition, hits mostly inhibitors; purified 12hLO, xylenol orange hydroperoxide absorbance; 580,000 compounds, 1.1% hits; P18054; AID 1671190; also: % is scaled to controls: 0 for no effect and ±100 for the full control effect
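Purified human 12hLO at 150 nM in 25 mM Hepes, 0.01% Triton X-100, pH 7.0, preincubated 15 min at room temperature with compound. Reaction started with 40 uM arachidonic acid, 30 min at room temperature. Hydroperoxide measured by Fe-xylenol orange, 573/405 nm absorbance ratio.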
JMJD2A Tudor: inhibitors of human JMJD2A Tudor domain. O75164. AlphaScreen JMJD2A-Tudor / H3K4me3 peptide binding. Potency, µM (titrated, usually from 114 µM), for the others: top-dose activity change, negative = inhibition, hits mostly inhibitors. 390,000 compounds, 4.4% hits. AID 504339; also: % is scaled to controls: 0 for no effect and ±100 for the full control effect; nearly all actives have a fitted effect of over 50% in size
HP1b binding inh: blocks HP1-beta chromodomain binding to methylated histone tails | AlphaScreen HP1-beta / biotin-H3K9me3 peptide binding | 390,000 compounds, 0.56% hits | Potency, µM (highest dose often 114 µM), for inactives: at the top dose activity change, negative = inhibition, actives largely listed as inhibitors | AID 540317; also: nearly all actives have a fitted effect of over 70% in size
Target sequence (P83916 whole entry, looked up): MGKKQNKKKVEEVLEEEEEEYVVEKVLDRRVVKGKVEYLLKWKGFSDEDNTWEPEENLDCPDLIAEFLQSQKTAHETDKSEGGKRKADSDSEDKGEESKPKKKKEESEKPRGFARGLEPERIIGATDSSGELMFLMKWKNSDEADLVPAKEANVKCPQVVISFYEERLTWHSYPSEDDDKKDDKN
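HP1-beta protein (50 nM final) preincubated 30 min at room temperature with biotinylated H3(1-18)K9me3 peptide (50 nM) in PBS pH 7.4, 0.01% Tween-20, then compound added for 30 min. AlphaScreen streptavidin donor/nickel chelate acceptor beads (10 ug/mL final), 30 min dark, luminescence read.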
G9a inh: G9a (human) methyltransferase inhibition; Q96KQ7; G9a H3K9 monomethylation, AlphaScreen, 2 h; Potency, µM (top dose mostly 102 µM), without a hit: at the highest dose activity, negative = inhibition, most hits filed as inhibitors; 350,000 compounds, 8.8% hits; AID 504332; also: % is scaled to controls: 0 for no effect and ±100 for the full control effect; nearly all actives have a fitted effect of over 75% in size
Target sequence (Q96KQ7 913-1193 limits assumed): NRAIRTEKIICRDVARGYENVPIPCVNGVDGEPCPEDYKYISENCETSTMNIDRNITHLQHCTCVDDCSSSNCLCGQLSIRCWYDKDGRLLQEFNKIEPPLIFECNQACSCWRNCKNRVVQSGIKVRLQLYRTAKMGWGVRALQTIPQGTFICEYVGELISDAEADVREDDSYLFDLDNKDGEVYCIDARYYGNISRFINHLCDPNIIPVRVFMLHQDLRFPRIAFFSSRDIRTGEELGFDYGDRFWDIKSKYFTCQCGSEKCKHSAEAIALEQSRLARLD
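AlphaScreen detection with an anti-monomethyl H3K9 antibody quantified product after a 2 h room-temperature reaction containing 500 nM biotinylated H3K9 peptide, 20 µM SAM and 20 nM enzyme, which had been preincubated 15 min with compound.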
Sfp PPTase inh: blocks B. subtilis Sfp PPTase activity; Biochemical Sfp PPTase activity, qHTS; Potency, µM, for inactives: largest response in the series, negative = inhibition, actives largely listed as inhibitors; 310,000 compounds, 3.5% hits;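 also: the enzyme is Sfp with the accession as filed and its product quenches rhodamine fluorescence; 0% = enzyme reaction without inhibitor and -100% = no enzyme wells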
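Sfp 15 nM + cpd, 15 min RT; start w/ rhodamine-CoA 5 uM, BHQ-2-YbbR 12.5 uM (final); 50 mM Hepes pH 7.6, 10 mM MgCl2, 0.01% NP-40, 0.01% BSA; read 525/598 nm at 0 and 30 min.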
BAZ2B block: inhibitors of human BAZ2B bromodomain; Q9UIF8; AlphaScreen BAZ2B-H3K14Ac peptide displacement; Potency, µM (doses to about 114 µM), without a hit: at the highest dose activity change, negative = inhibition, hits mostly inhibitors; 360,000 compounds, 4.4% hits; also: % is scaled to controls: 0 for no effect and ±100 for the full control effect; nearly all actives have a fitted effect of over 60% in size
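BAZ2B (50 nM) with biotin-H3(5-23)K14Ac peptide (50 nM) in PBS pH 7.4, 0.01% Tween-20, preformed 30 min, then compound 30 min at room temperature; top concentration 110uM. AlphaScreen streptavidin donor/nickel chelate acceptor beads (10 ug/mL final), 20 min dark, signal read.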
The depositor's hits bear a star; ? = inconclusive; . = not tested or not shown; ! = not confirmed by another sample; [ ] = dose if it differs, or a comment. Calls follow the shape of the dose curve; as a rule, active = well fitted curve in the direction sought with a large enough effect; inconclusive = small, poorly fitted or top-dose-only effect, or another doubt; inactive = no such curve, though single readings can be large; an effect the other way counts as inactive or inconclusive. Potency is read from the fitted curve at half-maximal effect.

SMILES	12-LOX inh	JMJD2A Tudor	HP1b binding inh	G9a inh	Sfp PPTase inh	BAZ2B block
CCc1ccc(/C=C2\SC(=S)N(CCCC(=O)Nc3ccc(C(=O)O)cc3)C2=O)cc1	-22.6%	50.1µM*	?	-2.8%	-22.9%	35.5µM*
CCn1c(=O)[nH]c(=O)c2cc(C(=O)Nc3ccc(C)c4ncccc34)cnc21	-3.7%	.	.	.	.	.
COc1cccc(NC(=O)CSCc2cc(=O)n3nc(C4CC4)sc3n2)c1	-0.3%	-24.3%	43.9%	-8.0%	8.8%	-13.7%
CN1CCN(C(=O)c2cc3cc(Cl)cc(Cl)c3oc2=O)CC1	-28.0%	.	.	.	.	.
CC(C)NCC(O)COc1cccc2ccccc12 (configuration not stated)	-0.4%	-13.1%	40.8%	3.16µM*!	-2.9%	0.0%
CC1S/C(=N/N=C2CCC(C(C)(C)C)CC2)NC1=O (configuration not stated)	-2.7%	-22.0%	25.6%	44.8%[59 µM]	-2.3%	56.2µM*
Nc1ccc(Br)c2cccnc12	-4.3%	-29.3%	17.2%	31.6µM*	-24.9%	-32.6%
CC(=Nc1ccccc1)C1=C(O)CCCC1=O	-5.0%	25.1µM*	0.9%	?	14.5%	4.2%
COCCNC(=O)Cc1ccc(F)cc1	-7.1%	-12.3%	27.3%	15.0%[59 µM]	20.9%	7.1%
CC(NC(=O)c1n[nH]c(=O)c2ccccc12)c1ccc(F)cc1 (configuration not stated)	48.7%	.	.	.	.	.
COc1ccc(N2CCN(C(c3ccc4ncccc4c3)c3nnnn3C(C)(C)C)CC2)cc1 (configuration not stated)	-12.7%	?	-12.2%	?	1.3%	35.5µM*
C#CCOCCOCCOCCNc1nc(N2CCN(C(=O)[C@H](CCC(=O)O)n3cc(C(N)[C@H](C)CC)nn3)CC2)nc(N2CCN(C(=O)[C@H](Cc3cc4ccccc4[nH]3)n3cc(C(N)[C@H](C)CC)nn3)CC2)n1 (some centres not stated)	.	.	.	-8.2%[12.7 µM]	4.0%	50.1µM*
Cc1cc(C)nc(/N=c2/ssnc2Cl)c1	8.91µM*	-19.3%	-16.4%	6.31µM*	20µM*	.
O=S(=O)(c1ccc2ccccc2c1)N1CCOCC1	-1.7%	-16.3%	41.2%	-5.3%	15.5%	5.9%
CC(=O)c1ccc(N2CCN(C(=O)C3CCC3)CC2)cc1	2.5%	-22.5%	11.5%	?	89.1µM*	-5.0%
CN1CC(=O)N(C2CCC2)Cc2c1ncnc2N1CCC(N2CCCCC2)CC1	57.0%	.	.	.	.	.
C#CCOCCOCCOCCNc1nc(N2CCN(C(=O)[C@H]([C@@H](C)CC)n3cc(CCC(=O)O)nn3)CC2)nc(N2CCN(C(=O)[C@H](Cc3ccc(O)cc3)n3cc(CCO)nn3)CC2)n1	?	?	33.4%	.	.	.
CC(=O)c1cccc(NC(=O)CCS(=O)(=O)c2cccc3nsnc23)c1	?	-27.5%[57.1 µM]	-38.0%	10µM*	56.2µM*	-3.6%
CC(N(C)C(=O)CCc1ccco1)C(C)(C)C (configuration not stated)	-21.2%	.	.	.	.	.
Cc1cccc(NC(=O)c2sc3nc4c(cc3c2N)CCCCCC4)c1C	-9.7%	1.7%	89.5%	36.1%[59 µM]	.	41.8%
O=C(CSc1nnc(-c2ccccc2O)n1-c1ccccc1)Nc1cccc(C(=O)O)c1	-20.3%	-2.8%	18.4%	50.1µM*	-2.7%	?
O=C1C(Cl)=C(NCc2ccco2)C(=O)c2ccccc21	?	?	50.1µM*	.	.	.
CCOP(=O)(OCC)c1nc(-c2ccc([N+](=O)[O-])cc2)oc1NCc1ccc(C)cc1	10µM*	.	.	.	.	.
Cc1cc(C)n2nc(C(=O)NCCc3ccccc3)nc2n1	20.1%	-23.7%	7.0%	?	?	2.3%
CCN(C(=O)CSc1nncs1)c1c(N)n(Cc2ccccc2)c(=O)[nH]c1=O	-11.1%	-10.7%	53.1%	14.1µM*	5.6%	-19.3%
SMILES	12-LOX inh	JMJD2A Tudor	HP1b binding inh	G9a inh	Sfp PPTase inh	BAZ2B block
Cc1ccc(NC(=O)COC(=O)Cn2cnc3ccccc32)cc1S(=O)(=O)N(C)C	2.5%	-13.8%	22.6%	50.1µM*	3.6%	-32.4%
COc1ccccc1-c1noc(CSc2nc3ccccc3o2)n1	-2.0%	.	.	.	.	.
CCC(C)NC(=O)C(NS(=O)(=O)c1cccc2nsnc12)c1ccccc1 (configuration not stated)	0.0%	-17.8%	-12.5%	22.9%	15.4%	8.3%
COc1ccc(S(=O)(=O)CC(=O)c2cc3cc(Br)ccc3oc2=O)cc1	7.94µM*	?	-15.6%[57 µM]	25.1µM*	-22.7%	44.7µM*
COc1ccc(CNC(=O)Cn2cc(C(F)(F)F)ccc2=O)cc1	-12.9%	-11.5%	15.6%	50.1µM*	-7.7%	12.2%
O=C(c1cc(-c2ccc(O)cc2)n[nH]1)N1CCCC(CCc2ccc(F)cc2)C1 (configuration not stated)	45.0%	.	.	.	.	.
O=C(Nc1ccc(-c2csc(Nc3ccccc3)n2)cc1)c1ccccc1	-34.4%	-16.3%	25.4%	?	5.5%	-29.0%
COc1ccc(OC)c(NC(=O)CSc2nncc3ccc(OC)c(OC)c23)c1	?	-33.1%	9.3%	.	?	79.4µM*
COc1ccc(C2(C(=O)N3CCCCCCN(C)C(=O)[C@@H]4CCC[C@@H]43)CC2)cc1	35.6%	.	.	.	.	.
O=C(O)CCNC(=O)/C(=C/c1ccco1)NC(=O)c1ccco1	-11.9%	-12.0%	33.1%	-1.1%[0.501 µM]	?	0.2%
COc1ccccc1NC(=S)Nc1cccc2cnccc12	-14.0%	-28.1%	-22.8%	25.1µM*	44.7µM*	2.2%
COc1cc(/C=C/C(=O)c2ccc3c(c2)OCO3)cc(Cl)c1O	?	?	?	44.7µM*	-19.7%	?
CCOC(=O)C1CCCN(Cc2ccc(OCc3ccccc3)cc2)C1 (configuration not stated)	0.4%	?	?	.	-9.1%	38.3%
COc1ccccc1C1c2ccc3ccccc3c2Oc2ncn(CCN(C)C)c(=N)c21 (configuration not stated)	-6.5%	?	1.8%	?	-2.2%	-33.0%

Screening data from PubChem.
